Data taken from the supplement of paper PMC7156485.
Values joined by “and” are separate entries in the source; they are usually repeats but may differ in a detail not shown here. Equal entries are not always repeated.

System: TDF
Experiment: H1.0 immunofluorescence intensity relative to DMSO (% of DMSO); higher = stronger H1.0 induction, active = 120 or more
Details: concentration: 10 µM; 24 h
Method in brief: (§1)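 Six fields per well were imaged at ×10 after the cells were fixed in 3.7% formaldehyde and stained with a rabbit anti-H1.0 antibody, an AlexaFluor 647 secondary and DAPI. The HCC1569 and TDF cells had been plated at 800 per well in 384-well plates (RPMI, 10% FBS) and treated in triplicate with compounds at 10 µM for 24 h at 37 °C. The values are the median of replicates of H1.0 nuclear intensity or cell number, as percent of the plate control. Smoothing for positional effects was applied to HCC1569 data.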
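Further: TDF is a line of transformed human dermal fibroblasts of mesenchymal origin.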

Row | SMILES | H1.0 immunofluorescence intensity
1 | O=C(Nc1cccc(Nc2cc(Nc3cccc(C(F)(F)F)c3)ncn2)c1)C1CC1 [EGFR Inhibitor] | 178 (active)
2 | O=C1Nc2cc(Br)ccc2C1=C1N=c2ccccc2=C1NO [(2'Z,3'E)-6-Bromoindirubin-3'-oxime] | 118 (inactive)
3 | CCCC(CCC)C(=O)O [Valproic acid] | 97 (inactive)
4 | O=C(c1ccc2c(c1)OCCO2)N1CCCCC1 | 96.7 (inactive)
5 | Nc1nc(Cl)nc2c1ncn2C1OC(COP(=O)([O-])OP(=O)([O-])OP(=O)([O-])[O-])C(O)C1O.[Na+].[Na+].[Na+].[Na+] (configuration not stated) [2-Chloroadenosine triphosphate tetrasodium] | 89.5 (inactive)
6 | NS(=O)(=O)c1cc2c(cc1Cl)NC(C(Cl)Cl)NS2(=O)=O (configuration not stated) [Trichloromethiazide] | 93.9 (inactive)
7 | C[N+](C)(C)C(Cc1c[nH]c(=S)[nH]1)C(=O)[O-] (configuration not stated) [Ergothioneine] | 101 (inactive)
8 | CC(C(=O)O)c1ccc2c(c1)Cc1cccnc1O2 (configuration not stated) [Pranoprofen] | 103 (inactive)
9 | CCN(CC)CC(=O)Nc1c(C)cccc1C.Cl [Lidocaine hydrochloride] | 89 (inactive)
10 | CCN1CCCC1CNC(=O)c1c(O)c(Cl)cc(Cl)c1OC.O=C(O)C(O)C(O)C(=O)O [S(+)-Raclopride L-tartrate] | 90.3 (inactive)
11 | O=C(Nc1ncc(-c2cc(C(F)F)nn2-c2c(Cl)cccc2Cl)s1)C1CC1 | 176 (active)
12 | COc1cc(C(=O)OCCC[NH+]2CCC[NH+](CCCOC(=O)c3cc(OC)c(OC)c(OC)c3)CC2)cc(OC)c1OC.[Cl-].[Cl-] [Dilazep hydrochloride] | 108 (inactive)
13 | CC(C)OC(=O)C(C)(C)Oc1ccc(C(=O)c2ccc(Cl)cc2)cc1 [Fenofibrate] | 95 (inactive)
14 | CCOC(=O)C(CCc1ccccc1)NC(C)C(=O)N1Cc2ccccc2CC1C(=O)O (configuration not stated) [Quinapril] | 101 (inactive)
15 | CCCCCCCCCCCCCCCC(=O)OC1C(SC)OC(C(NC(=O)C2CC(CCC)CN2C)C(C)Cl)C(O)C1O.Cl (configuration not stated) [Clindamycin palmitate.HCl] | 93.3 (inactive)
16 | Cc1[nH]c2ccccc2c1C1=C(NCCc2ccc(F)cc2)C(=O)N(C)C1=O | 137 (active)
17 | c1ccc(-c2[nH]ncc2-c2ccnc3ccccc23)nc1 [TGF-b RI Kinase Inhibitor] | 91 (inactive)
18 | Cn1cc(C=C2C(=O)Nc3ccc(S(N)(=O)=O)cc32)c2ccccc21 [Syk Inhibitor] | 82.7 (inactive)
19 | O=C1c2c(O)cc(O)cc2OC(c2ccc(O)c(O)c2)C1O (single isomer, unassigned; (+)) [(+)-Taxifolin] | 105 (inactive)
20 | Cc1nc(C)c(C)nc1C [Tetramethylpyrazine] | 92.9 (inactive)
21 | CCCCCC=CCC=CCC=CCC=CCCCCCC(=O)O [7(Z), 10(Z), 13(Z), 16(Z)-Ocosatetraenoic Acid] | 89.2 (inactive)
22 | O=C(O)c1ccc(O)c2ncccc12 [8-hydroxy-5-quinolinecarboxylic acid] | 94.9 (inactive)
23 | CCNC(=O)C1OC(n2cnc3c(N)nc(NCCc4ccc(CCC(=O)O)cc4)nc32)C(O)C1O.Cl (configuration not stated) | 103 (inactive)
24 | CCC1C(=O)OCC1Cc1cncn1C.Cl (configuration not stated) [Pilocarpine.HCl] | 97.6 (inactive)
25 | COc1ccccc1N1CCN(CCCCNS(=O)(=O)c2cccc3c(N(C)C)cccc23)CC1.O=C(O)C=CC(=O)O [Cortexolone maleate] | 117 (inactive)
26 | CCCC[C@@H](C=O)NC(=O)[C@H](CC(C)C)NC(=O)[C@H](CC(C)C)NC(C)=O | 160 (active)
27 | CN(C)c1ccc(C=C2C(=O)Nc3ccccc32)cc1 | 97 (inactive) and 108 (inactive) and 101 (inactive)

System: HCC1569
Experiment: H1.0 immunofluorescence intensity relative to DMSO (% of DMSO); higher = stronger H1.0 induction, active = 140 or more
Details: concentration: 10 µM; 24 h
Method in brief: as §1

Row | SMILES | H1.0 immunofluorescence intensity
28 | Nc1c2c(nc3ccccc13)CCCC2O.O=C(O)C=CC(=O)O (configuration not stated) [Hydroxytacrine maleate] | 83.4 (inactive)
29 | CC1C(=O)OC2CC34C5CC(C(C)(C)C)C36C(OC(=O)C6O)OC4(C(=O)O5)C21O (configuration not stated) [Ginkgolide A] | 95.8 (inactive)
30 | O=P(O)(O)C(Cl)(Cl)P(=O)(O)O [Clodronic acid] | 102 (inactive)
31 | O=C([O-])CCCc1ccccc1.[Na+] [Sodium Phenylbutyrate] | 97.7 (inactive)
32 | CN(Cc1cc(Br)cc(Br)c1N)C1CCCCC1 [Bromhexine] | 123 (inactive)
33 | O=c1c(OC2OC(C(O)CO)C(O)C2O)c(-c2ccc(O)c(O)c2)oc2cc(O)cc(O)c12 (configuration not stated) [Isoquercitrine] | 87.9 (inactive)
34 | CN(C)CCN(Cc1cccs1)c1ccccn1.Cl [Methapyrilene hydrochloride] | 92.7 (inactive)
35 | C=C1NC(=O)C2=C(CCSC2)N1 | 92.2 (inactive)
36 | Nc1ccn(C2CCC(CO)O2)c(=O)n1 (configuration not stated) ["2',3' - Dideoxycytidine"] | 101 (inactive)
37 | Nc1nc(=O)c2ncn(COC(CO)CO)c2[nH]1 [Ganciclovir] | 99.6 (inactive)
38 | O=C1Nc2ccc(I)cc2C1=Cc1cc(Br)c(O)c(Br)c1 | 110 (inactive) and 83.8 (inactive)
39 | C[N+](C)(C)CCOC(N)=O [Carbamylcholine] | 99.8 (inactive)
40 | CC(N)(Cc1ccc(O)c(O)c1)C(=O)O [L-alpha-Methyl DOPA] | 86.8 (inactive)
41 | O=C(Nc1cccc(Nc2cc(Nc3cccc(C(F)(F)F)c3)ncn2)c1)C1CC1 [EGFR Inhibitor] | 186 (active)
42 | O=C1Nc2cc(Br)ccc2C1=C1N=c2ccccc2=C1NO [(2'Z,3'E)-6-Bromoindirubin-3'-oxime] | 171 (active)
43 | CCCC(CCC)C(=O)O [Valproic acid] | 105 (inactive)
44 | O=C(c1ccc2c(c1)OCCO2)N1CCCCC1 | 107 (inactive)
45 | Nc1nc(Cl)nc2c1ncn2C1OC(COP(=O)([O-])OP(=O)([O-])OP(=O)([O-])[O-])C(O)C1O.[Na+].[Na+].[Na+].[Na+] (configuration not stated) [2-Chloroadenosine triphosphate tetrasodium] | 83.9 (inactive)
46 | NS(=O)(=O)c1cc2c(cc1Cl)NC(C(Cl)Cl)NS2(=O)=O (configuration not stated) [Trichloromethiazide] | 110 (inactive)
47 | C[N+](C)(C)C(Cc1c[nH]c(=S)[nH]1)C(=O)[O-] (configuration not stated) [Ergothioneine] | 99.9 (inactive)

Row | SMILES | H1.0 immunofluorescence intensity
48 | CC(C(=O)O)c1ccc2c(c1)Cc1cccnc1O2 (configuration not stated) [Pranoprofen] | 102 (inactive)
49 | CCN(CC)CC(=O)Nc1c(C)cccc1C.Cl [Lidocaine hydrochloride] | 94.4 (inactive)
50 | CCN1CCCC1CNC(=O)c1c(O)c(Cl)cc(Cl)c1OC.O=C(O)C(O)C(O)C(=O)O [S(+)-Raclopride L-tartrate] | 99.9 (inactive)
51 | O=C(Nc1ncc(-c2cc(C(F)F)nn2-c2c(Cl)cccc2Cl)s1)C1CC1 | 149 (active)
52 | COc1cc(C(=O)OCCC[NH+]2CCC[NH+](CCCOC(=O)c3cc(OC)c(OC)c(OC)c3)CC2)cc(OC)c1OC.[Cl-].[Cl-] [Dilazep hydrochloride] | 107 (inactive)
53 | CC(C)OC(=O)C(C)(C)Oc1ccc(C(=O)c2ccc(Cl)cc2)cc1 [Fenofibrate] | 109 (inactive)
54 | CCOC(=O)C(CCc1ccccc1)NC(C)C(=O)N1Cc2ccccc2CC1C(=O)O (configuration not stated) [Quinapril] | 101 (inactive)
55 | CCCCCCCCCCCCCCCC(=O)OC1C(SC)OC(C(NC(=O)C2CC(CCC)CN2C)C(C)Cl)C(O)C1O.Cl (configuration not stated) [Clindamycin palmitate.HCl] | 106 (inactive)
56 | Cc1[nH]c2ccccc2c1C1=C(NCCc2ccc(F)cc2)C(=O)N(C)C1=O | 113 (inactive)
57 | c1ccc(-c2[nH]ncc2-c2ccnc3ccccc23)nc1 [TGF-b RI Kinase Inhibitor] | 110 (inactive)
58 | Cn1cc(C=C2C(=O)Nc3ccc(S(N)(=O)=O)cc32)c2ccccc21 [Syk Inhibitor] | 132 (inactive)
59 | O=C1c2c(O)cc(O)cc2OC(c2ccc(O)c(O)c2)C1O (single isomer, unassigned; (+)) [(+)-Taxifolin] | 102 (inactive)
60 | Cc1nc(C)c(C)nc1C [Tetramethylpyrazine] | 94.2 (inactive)
61 | CCCCCC=CCC=CCC=CCC=CCCCCCC(=O)O [7(Z), 10(Z), 13(Z), 16(Z)-Ocosatetraenoic Acid] | 106 (inactive)
62 | O=C(O)c1ccc(O)c2ncccc12 [8-hydroxy-5-quinolinecarboxylic acid] | 98 (inactive)
63 | CCNC(=O)C1OC(n2cnc3c(N)nc(NCCc4ccc(CCC(=O)O)cc4)nc32)C(O)C1O.Cl (configuration not stated) | 102 (inactive)
64 | CCC1C(=O)OCC1Cc1cncn1C.Cl (configuration not stated) [Pilocarpine.HCl] | 102 (inactive)
65 | COc1ccccc1N1CCN(CCCCNS(=O)(=O)c2cccc3c(N(C)C)cccc23)CC1.O=C(O)C=CC(=O)O [Cortexolone maleate] | 131 (inactive)
66 | CCCC[C@@H](C=O)NC(=O)[C@H](CC(C)C)NC(=O)[C@H](CC(C)C)NC(C)=O | 150 (active)
67 | CN(C)c1ccc(C=C2C(=O)Nc3ccccc32)cc1 | 114 (inactive) and 102 (inactive) and 125 (inactive)
